Assay outcomes from PubChem BioAssay.
Compounds with a hit are over-represented: about 3.8% of the library has one in this group of screens.
MPTP block – inhibitors of mitochondrial permeability transition pore; isolated mouse mitochondria, Ca2+ swelling absorbance, 30 min; inhibition, % at 10 µM; 360,000 tested, 1.4% active;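 active means inhibition of 50% or more, scaled per plate between neutral and stimulator controls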
Yeast superoxide – lowers age-related superoxide in aged yeast cells; AID 2690; superoxide response (% of plate mean), % at 10 µM; S. cerevisiae aged cells, superoxide DHE fluorescence; active compounds read low; 330,000 tested, 0.18% active;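 active means superoxide response under a set limit, about three screen SD below normal, cut at about 65% in these data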;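 further: yeast aged for seven days with compound at 30 °C before DHE staining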
aDG glyco act – increases alpha dystroglycan glycosylation. Pro5-aDG cells, alpha-DG glycosylation AlphaScreen (IIH6); 0% Pro5, 100% B10-LARGE cell signal. 360,000 tested, 0.22% active. activation, % at 10 µM;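 active means activation of at least 8% versus controls, or a plate z-score of at least 8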;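 further: Pro5 are CHO cells carrying HIG-tagged alpha-DG that lacks glycosylation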
Mot1-301 SUMO – SUMOylation pathway inhibition by Mot1-301 growth rescue; S. cerevisiae Mot1-301 growth rescue, ATP luminescence, 38.5C; percent above DMSO median, 100 means doubled; growth rescue, % at 18.8 µM; 320,000 tested, 1% active; AID 2716;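 active means every valid replicate shows activation above 250% relative to neutral control wells; inactive means the rest, any valid replicate at or below 250%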
Cardio protect – modulators protecting cardiomyocytes from myocardial damage. 360,000 tested, 0.63% active. H9c2 cardiomyocytes, H2O2 injury protection, ATPLite, 2 h. protection from H2O2 cell death, % at 20 µM;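 active means compounds giving at least 50% protection of heart cells from peroxide-induced death in the single-dose screen, raw or plate-pattern-corrected value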
FAS TE block – FAS thioesterase (human) inhibition; 360,000 tested, 0.67% active; P49327; recombinant FAS-TE, OMFH fluorogenic substrate, fluorescence endpoint; inhibition, % at 15 µM;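 active means compounds whose normalised, plate-corrected inhibition of enzyme fluorescence in the single-dose primary screen is 50% or more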
aDG glyco conf – alpha-DG glycosylation activation, confirmation. AID 651671. activation, % at 10 µM (by protocol). shares compounds with aDG glyco act. Pro5-aDG cells, IIH6 AlphaLISA; scaled to LARGE-overexpressing B10 cells as 100%. 600 tested, 17% active;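 active means activation of at least 7% in one or more replicates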;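 further: cells exposed to compound for two days before detection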
Numbers stand for hits; . = inactive; / = no result shown.

SMILES	MPTP block	Yeast superoxide	aDG glyco act	Mot1-301 SUMO	Cardio protect	FAS TE block	aDG glyco conf
Cc1cc(C)c(C(N)=O)c(Nc2cccc3ccccc23)n1	.	.	5.7	.	.	.	.
CCOC(=O)C1=CN(Cc2ccco2)S(=O)(=O)N(C)C1c1ccc2ccccc2c1 (stereo not given)	.	.	.	/	.	.	/
NC(=S)N/N=C/c1coc2c(ccc3ccccc32)c1=O	.	.	9.0	.	.	.	.
COc1cccc(NC(=S)N2CCN(S(=O)(=O)c3ccc(F)cc3)CC2)c1	.	.	.	.	.	.	/
CC(Oc1cccc(Cl)c1)C(=O)Nc1ccc(S(=O)(=O)N(C)C2CCN(C)CC2)cc1 (stereo not given)	.	.	5.7	.	.	.	5.3
CCc1nc2ccc(C(=O)NCCCN3CCCC3=O)cn2c1N(CC)C(=O)NCCc1ccccc1	.	/	.	/	.	.	/
Cc1ccc(S(=O)(=O)c2c(N)n(Cc3ccco3)c3nc4ccccc4nc23)cc1	.	.	17	.	.	.	.
Cc1cc(C)c(CN2CCN(C(=O)CC[C@H]3O[C@@H](n4ccc(=O)[nH]c4=O)[C@H](O)[C@@H]3O)CC2)c(C)c1	.	/	.	/	.	.	/
O=C(CN1C(=O)C2C3C=CC(C3)C2C1=O)OCC(=O)c1ccc(Cl)c([N+](=O)[O-])c1 (stereo not given)	.	.	.	.	.	.	/
COc1ccc(OCc2cc(C(=O)N3C[C@H]4CC[C@H]3C4)no2)c(Cl)c1	.	.	.	.	.	.	/
Cc1ccc(S(=O)(=O)N(C)C)cc1NC(=O)C1CCCCN1S(=O)(=O)c1ccccc1 (stereo not given)	.	.	2.9	.	.	.	.
CC12CCC3C(CCC4N(CCO)CCC34C)C1CCC2O (stereo not given)	.	.	.	.	.	.	/
Cc1cc(C(=O)c2ccc(Cl)cc2)c(NC(=O)CCl)s1	.	.	.	.	.	.	/
C=CCc1cccc(Cl)c1OCCCNC1CCCC1	.	.	.	.	.	.	/
CN(Cc1cnn(-c2ccc(F)cc2)c1)C(=O)[C@H]1O[C@@H](n2ccc(N)nc2=O)[C@H](O)[C@@H]1O	.	/	.	/	.	.	/
C[C@@H]1CN([C@H](C)CO)C(=O)CCCn2cc(nn2)CO[C@H]1CN(C)C(=O)Nc1cccc(C(F)(F)F)c1	.	/	.	/	.	.	/
CCC(C)C(CO)NCCCn1ccc(NC(=O)OCc2ccccc2)nc1=O (stereo not given)	.	/	.	/	.	.	/
CC(=O)N1CCCc2cc(S(=O)(=O)N3CCC(C)CC3)ccc21	.	.	23	.	.	.	.
CC(=O)N1CCCc2cc(S(=O)(=O)N3CCN(C4CCCCC4)CC3)ccc21	.	.	.	.	.	.	/
O=C(Nc1ccccc1Cl)C1C(c2ccccc2)C1(Cl)Cl (stereo not given)	.	.	6.2	.	.	.	.
COc1ccc(/C=N\Nc2ncc(F)c(N3CCOCC3)n2)cc1OC	.	.	.	.	.	.	/
CCCCc1c(C)nn(-c2nnc3c4ccccc4n(C)c3n2)c1C	.	.	4.2	.	.	.	.
O=C(COc1ccc2c3c(c(=O)oc2c1)CCCC3)NCc1cccnc1	.	.	7.0	.	.	.	.
O=C(COc1ccc(Cl)cc1)Nc1cccc(-c2ccc3nncn3n2)c1	.	.	3.5	.	.	.	.
COc1ccc(CNC(=O)COC(=O)[C@@H]2CCCN2C(=O)c2cccs2)cc1	.	.	.	.	.	.	/
SMILES	MPTP block	Yeast superoxide	aDG glyco act	Mot1-301 SUMO	Cardio protect	FAS TE block	aDG glyco conf
CN1CCN(S(=O)(=O)c2ccc(N(C)Cc3ccc(C(F)(F)F)cc3)c([N+](=O)[O-])c2)CC1	.	.	5.8	.	.	.	.
Nc1nc(N)c2[nH]c(-c3ccccc3)nc2n1	.	.	.	.	.	.	/
Cc1cccc2cc(CN(CCCN(C)C)C(=S)NCCc3ccccc3)c(=O)[nH]c12	.	.	4.7	.	.	.	.
COC(=O)c1c(NC(=O)C(=O)NCCCN2CCOCC2)sc2c1CCCC2	.	.	.	.	.	.	/
NC(=O)CC(NC(=O)c1ccc(Br)cc1)c1ccc(NC2CCCCCCC2)c([N+](=O)[O-])c1 (stereo not given)	.	.	.	.	.	.	/
O=C(/C=C/c1ccc2c(c1)OCO2)N1CCN(c2ccc(Cl)cc2)CC1	.	.	15	.	.	.	.
Cc1cc(-c2csc(NC(=O)c3cccc(S(=O)(=O)N(C)C)c3)n2)c(C)n1-c1ccccc1	.	.	11	.	.	.	.
O=C(c1cc(COc2c(F)cccc2F)on1)N1CCC(c2ccncc2)CC1	.	.	9.2	.	.	.	.
CC1CCCN(CCCNC(=O)c2nn(C)c3c2CSc2ccccc2-3)C1 (stereo not given)	.	.	6.3	.	.	.	9.0
COc1ccc(C2N=C(c3ccccc3)NO2)cc1OC (stereo not given)	.	.	2.8	.	.	.	.
O=C(Nc1ccnn1C1CCN(Cc2cccc(OCCO)c2)CC1)C1CC1	.	.	6.0	.	.	.	.
COC(=O)c1ccc(-n2c(C)cc(-c3csc(NC(=O)c4ccc(S(=O)(=O)N(C)C)cc4)n3)c2C)cc1	.	.	11	.	.	.	.
Cn1nnc2cc(NC(=O)Nc3ccccc3F)ccc21	.	/	.	/	.	.	/
O=C(N/N=C/c1ccccc1)c1cc(-c2ccc3c(c2)OCO3)n[nH]1	.	.	.	.	.	.	/
CC(=O)Nc1cccc(-c2ccnc3c2CC(C(=O)NCc2ccc(F)c(F)c2)O3)c1 (stereo not given)	.	/	.	/	.	.	/
Cc1cc2c(cc1C)C(=O)C(Br)=C(N)C2=O	.	/	6.1	/	.	.	.
Cn1c(=O)n(CCO)c(=O)c2c1nc(Br)n2Cc1ccccc1	.	.	.	.	.	.	/
CC(C)c1cc(-c2cc(-c3ccc(Cl)cc3)on2)nc(NC2CCCC2)n1	.	.	5.7	.	.	.	.
Cc1cc(C)cc(N(CC(=O)NC2CCCCC2)C(=O)CCCC(=O)Nc2ccccn2)c1	.	.	.	.	.	.	/
CS(=O)(=O)c1ccc(Cl)c(NC(=O)c2ccc(-n3cncn3)c([N+](=O)[O-])c2)c1	.	/	.	/	.	.	/
c1ccc(CN(Cc2ccccc2)Cc2nnc(-c3cc4ccccc4[nH]3)s2)cc1	.	.	.	.	.	.	/
Nc1cc2c3ccccc3ccc2c2ccccc12	.	/	4.7	/	.	.	.
O=C(Nc1nnc(S(=O)(=O)N2CCOCC2)s1)c1ccc(F)cc1	.	.	8.7	.	.	.	.
Cc1noc(C)c1CSCC(=O)N1CCN(c2ccc(F)cc2)CC1	.	.	.	.	.	.	/
COc1cccc(C(O)c2nc(-c3cncnc3)cs2)c1 (stereo not given)	.	/	.	/	.	.	/
